Screens as filed in PubChem BioAssay.
sEH act – activators of human soluble epoxide hydrolase | hit rate 0.04% among 91,000 | AID 717 | purified human sEH enzymatic activity, activator screen | P34913 | activation, % at 2 µM; in the data active = activation above about 37%
Target sequence (P34913 whole entry, looked up): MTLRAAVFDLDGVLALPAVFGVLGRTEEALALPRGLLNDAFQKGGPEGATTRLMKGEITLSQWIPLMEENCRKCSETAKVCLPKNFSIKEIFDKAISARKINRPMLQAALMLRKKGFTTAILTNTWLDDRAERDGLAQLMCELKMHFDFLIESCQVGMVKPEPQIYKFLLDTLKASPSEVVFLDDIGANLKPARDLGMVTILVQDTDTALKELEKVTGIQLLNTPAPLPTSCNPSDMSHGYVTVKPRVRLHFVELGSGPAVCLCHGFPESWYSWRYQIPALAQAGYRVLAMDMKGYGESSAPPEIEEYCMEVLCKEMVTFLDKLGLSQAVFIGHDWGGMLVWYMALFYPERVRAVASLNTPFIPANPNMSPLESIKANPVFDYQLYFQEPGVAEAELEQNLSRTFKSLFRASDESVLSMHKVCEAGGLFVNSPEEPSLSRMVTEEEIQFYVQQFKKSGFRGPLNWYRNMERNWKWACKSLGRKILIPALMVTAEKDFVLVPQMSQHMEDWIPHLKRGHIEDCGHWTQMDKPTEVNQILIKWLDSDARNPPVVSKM
CYP2C9 act – activators of human CYP2C9; P11712; recombinant CYP2C9, luciferin-H conversion, luminescence; active compounds read high; factor 1 = untreated enzyme, 0 = blocked; activation factor at 5 µM; hit rate 1.4% among 96,000;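 active = activation factor of 2 or more for CYP2C9 at a 5 µM dose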
CYP2C9 inhib – blocks human cytochrome P450 2C9; inhibition, % at 5 µM; hit rate 20% among 96,000; CYP2C9 Supersomes, luciferin-H conversion, luminescence; P11712;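 active = blocking of liver enzyme CYP2C9 beyond about 50% at 5 µM, limit read from the data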
sEH inh – soluble epoxide hydrolase (human) inhibition; AID 707; inhibition, % at 2 µM; recombinant human sEH enzymatic activity assay; P34913; hit rate 0.34% among 91,000; in the data active = inhibition above about 80%
CYP2C19 act – cytochrome P450 2C19 (human) activation; P33261; recombinant CYP2C19, luciferin-H EGE luminescence; active compounds read high; 0 = fully inhibited enzyme, 1 = untreated enzyme; activation factor at 5 µM; 96,000 tested, under 10 active; AID 1025;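 active = activation factor of at least 2 at 5 µM in the primary screen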
CYP2C19 inh – human CYP2C19 inhibition; P33261; CYP2C19 Supersomes, luciferin-H EGE luminescence, 30 min; inhibition, % at 5 µM; hit rate 21% among 96,000;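 active = CYP2C19 inhibition above a set limit at 5 µM in the primary screen, cut at about 50% in these data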
Numbers stand for hits; - = inactive; . = no result shown. An excerpt weighted towards active compounds, which were near 27% of everything screened.

SMILES	sEH act	CYP2C9 act	CYP2C9 inhib	sEH inh	CYP2C19 act	CYP2C19 inh
O=C1CSC(c2ccccc2F)N1c1cc(Cl)ccc1O (stereo not given)	-	-	-	-	-	84
COc1ccc(OC)c(C2=NOC(C(=O)N3CCCc4ccccc43)C2)c1 (stereo not given)	-	2.4	-	-	-	-
CCOC(=O)/C(C#N)=C\c1ccc2c(c1)OCO2	-	.	.	-	.	.
COC(=O)c1sccc1NC(=O)CN1CCN(c2ccc(F)cc2)CC1	.	-	54	.	-	-
CC(=O)N(CCO)Cc1cc2cc(C)cc(C)c2[nH]c1=O	-	-	-	-	-	-
CC12CN3CC(C)(CN(C1)C3c1ccc3c(c1)OCO3)C2=O (stereo not given)	-	-	-	-	-	53
CCN(CC)S(=O)(=O)c1ccc(S(=O)(=O)N(CC(=O)Nc2ccccc2)CC2CCCO2)cc1 (stereo not given)	-	.	.	-	.	.
Cc1cc(-c2nc3c4c5c(sc4[nH]c(=O)n3n2)CCC5)c(C)o1	-	-	51	-	-	-
Cc1cccc(C)c1NS(=O)(=O)c1c(C)[nH]c(=O)[nH]c1=O	-	-	-	-	-	-
CCOC(=O)c1c(C)[nH]c(C(=O)COC(=O)CSCC(=O)N(CC)CC)c1C	-	-	-	-	-	-
COCC(C)NC(=O)c1cc(-c2ccc(OC)c(OC)c2)on1 (stereo not given)	-	-	-	-	-	-
COc1ccc(NC(=O)C2CCCCN2N)cc1OCC(C)C (stereo not given)	-	-	-	-	-	94
Cc1cccc(-n2c(C)cc(/C=N/NC(=O)c3ccc(CN4CCOCC4)cc3)c2C)c1	-	-	77	-	-	-
CCOc1ccccc1C1CC(=O)NC(SCC)=C1C#N (stereo not given)	-	-	-	-	-	-
CCOC(=O)C1CCN(C=Nc2cc(C)on2)CC1	-	-	-	-	-	-
O=C1N/C(=N\N=C\c2cccnc2)SC1Cc1ccc(SC(F)F)cc1 (stereo not given)	-	-	52.8	-	-	-
CCOC(=O)CCCNC(=O)COC(=O)c1ccc(O)cc1	-	2.6	-	-	-	-
Nc1cc(=O)[nH]c(SCC(=O)N2CCCc3ccccc32)n1	-	.	.	-	.	.
Cc1ccc(C(=O)Cn2nnc3c(sc4nc5c(c(-c6ccccc6)c43)CCC5)c2=O)cc1	-	-	-	-	-	-
COc1cccc(NC(=O)CCN2CCN(C)CC2)c1	.	-	-	.	-	-
Cn1c(SCC(=O)c2ccc(F)cc2)nc2cccnc21	-	-	-	-	-	85
COc1cc(S(=O)(=O)N2CCOCC2)ccc1NC(=O)c1cc2c(s1)CCC2	.	-	68	.	-	-
O=C(CCn1cnc2ccccc2c1=O)Nc1ccc(Cl)c(Cl)c1	-	-	-	-	-	-
Cc1nn(CC#N)c(=O)n1-c1ccc(F)cc1	-	-	-	-	-	-
Brc1cnc(N2CCOCC2)nc1N1CCCCC1	-	-	-	-	-	58
SMILES	sEH act	CYP2C9 act	CYP2C9 inhib	sEH inh	CYP2C19 act	CYP2C19 inh
Cc1ccc(C(=O)Nc2ccc3c(c2)CCC3)o1	.	-	-	.	-	77.6
CC(C)(C)c1cc(CN2CCOCC2)c(C(=O)O)o1	-	-	-	-	-	-
COc1ccccc1CNC(=O)COC(=O)c1n[nH]c2ccccc12	-	2.3	-	-	-	97.4
CC1CCCC(NC(=O)Cc2ccc(Br)cc2)C1C (stereo not given)	-	.	.	-	.	.
Cc1ccc(C)c(-n2c(Cc3cc(=O)[nH]c(=O)[nH]3)nnc2SC(C)C)c1	-	-	-	-	-	-
O=C(CCN(CCO)Cc1ccccc1)Nc1ccc(Br)cc1	-	-	63	-	-	69
CC(=O)N1CCN(c2nc(CC(C)C)c3c(c2C#N)CCC3)CC1	.	-	73	.	-	73
C=CCNC(=O)C(=O)c1cccn1-c1ccsc1C(=O)OC	-	-	-	-	-	93.2
O=C1c2ccccc2C(=O)N1CSc1ncccn1	.	-	-	.	-	61
CC1(C)Oc2ccc(C(=O)N3CCc4ccccc43)cc2N(CC(=O)N2CCCC2)C1=O	-	-	-	-	-	-
CCc1ccc(-c2nc(CN3CCCC(C(=O)NCCc4ccc(OC)c(OC)c4)C3)c(C)o2)cc1 (stereo not given)	-	-	54.0	-	-	-
Nc1cccc(NC(=O)c2cccs2)c1	-	-	-	-	-	-
Cc1[nH]nc(-c2ccc(OCc3cnn(-c4ccccc4)c3)c(C)c2O)c1Oc1ccccc1	-	-	-	-	-	-
CSc1cccc(NC(=O)COc2cccc3ccccc23)c1	-	2.2	-	-	-	-
COc1ccccc1-c1nc(S(=O)(=O)c2ccc(Cl)cc2)c(N(C)C)o1	-	-	-	-	-	-
Cc1cccc(N2C(=O)CC(Sc3nnc(C)s3)C2=O)c1 (stereo not given)	-	.	.	-	.	.
O=C(c1cccc(Br)c1)N1CCCC1	-	-	-	-	-	-
O=C(CSc1nc2ccccc2o1)Nc1ccccc1N1CCOCC1	-	-	95	-	-	92
O=C(COc1cccc2ccccc12)N/N=C/c1ccc(Sc2nc3ccccc3s2)o1	-	-	-	-	-	-
CC(C)Sc1nnc(NC(=O)C2CC2)s1	.	-	-	.	-	-
CCCS(=O)(=O)N1CCCC(C(=O)NCCN(C)Cc2ccccc2)C1 (stereo not given)	-	-	-	-	-	-
COc1cc(C(=O)N2CCN(C(=O)CC(C)C)CC2)cc(OC)c1OC	-	-	-	-	-	-
COc1ccc(OCc2nc(C#N)c(N3CCN(c4ccc(OC)cc4)CC3)o2)cc1	-	.	.	-	.	.
CCN(C(=O)CSc1nc2ccccc2n1CCc1ccccc1)C1CCS(=O)(=O)C1 (stereo not given)	-	-	-	-	-	67
O=c1c(Cl)c(N/N=C/c2ccc(Br)cc2)cnn1-c1ccccc1	-	-	-	-	-	-
SMILES	sEH act	CYP2C9 act	CYP2C9 inhib	sEH inh	CYP2C19 act	CYP2C19 inh
COc1ccc(Br)cc1CNC(=O)C1CCCN(S(C)(=O)=O)C1 (stereo not given)	-	-	-	-	-	-
CCOC(=O)C(CSCC(=O)c1ccc(Cl)cc1Cl)NC(=O)OC(C)(C)C (stereo not given)	-	-	87.6	-	-	96.9
O=C(NCc1ccc2c(c1)OCO2)C1CCCN(S(=O)(=O)c2cccc3nonc23)C1 (stereo not given)	-	-	64	-	-	-
COc1ccc2nc(NC(=O)C3CCN(S(=O)(=O)c4cccc5nsnc45)CC3)sc2c1	-	-	-	-	-	-
O=C(Cn1cnc2ccccc2c1=O)Nc1nnc(SCc2ccccc2)s1	-	-	-	-	-	-
Cc1ccccc1NC(=S)NC(=O)CCc1ccccc1	-	-	-	-	-	-
O=C(COC(=O)C1COc2ccccc2O1)NC(=O)Nc1ccc2c(c1)OCCO2 (stereo not given)	-	-	67	-	-	-
CCCC(=NCC(=O)O)C1=C(O)C(C(=O)OC)C(C)(C)CC1=O (stereo not given)	-	-	-	-	-	-
CC12CC(c3ccccc3O1)N(C(=O)c1ccco1)C(=S)N2c1ccc(F)cc1 (stereo not given)	-	-	-	-	-	63
